Experimental data from PubChem BioAssay AID651636 (Sanford-Burnham Center for Chemical Genomics, 2012).
“And” between values parts separate entries of the source, which are not always exact repeats. Identical values can stand only once. In all, about 360,000 compounds went through this assay and about 3,000 (0.83%) were called active. Rule as the data show it: active = inhibition above about 38%; inactive = the rest. The list comes from a sample in which actives are over-represented; it also holds similar structures and randomly drawn compounds.

Target: G-protein coupled receptor 183 (Homo sapiens) (UniProt P32249)
Test: blockers of oxysterol-driven EBI2 arrestin signaling – cell-based, luminescence, 7a,25-OHC stimulation, uHTS, primary screen (AID 651636);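 also: enzyme fragment complementation signal reports receptor beta-arrestin coupling in cells; 0% = agonist plus DMSO wells and 100% = wells without agonist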
Conditions: EBI2 beta-arrestin recruitment, 7a,25-OHC stimulated, at 5 µM, stronger effect = higher value

Sequence of G-protein coupled receptor 183 (Homo sapiens) (P32249 whole entry, looked up, the tested form may be a part): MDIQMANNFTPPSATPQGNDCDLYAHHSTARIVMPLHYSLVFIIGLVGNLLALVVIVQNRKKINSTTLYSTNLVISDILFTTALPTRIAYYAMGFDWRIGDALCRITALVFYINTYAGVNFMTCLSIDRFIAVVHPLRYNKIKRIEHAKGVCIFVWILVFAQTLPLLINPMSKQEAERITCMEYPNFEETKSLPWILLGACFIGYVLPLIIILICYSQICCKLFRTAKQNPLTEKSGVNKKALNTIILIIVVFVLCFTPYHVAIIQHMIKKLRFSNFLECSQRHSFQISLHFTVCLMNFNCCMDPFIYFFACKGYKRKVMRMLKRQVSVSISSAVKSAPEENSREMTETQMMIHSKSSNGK

inhibition, inactive:
O=C(/C=C/c1cccc([N+](=O)[O-])c1)OCC(=O)N1CCOCC1 1.92%
Cc1cc(C)cc(NC(=O)NC2CCN(CC(=O)Nc3cccc(Cl)c3C)CC2)c1 18.1%
CC1CCN(S(=O)(=O)c2ccc3[nH]c(=O)ccc3c2)CC1 -4.98%
O=C(NCCN1CCCC(O)C1)c1cc(COc2c(F)cccc2F)on1 (stereo not given) -9.61%
CC[C@]12c3[nH]c4cc(CCC(=O)N(C)C)ccc4c3CCN1C(=O)[C@@H](CC(=O)NCc1ccco1)C[C@@H]2C(=O)N1CCN(C(=O)c2ccco2)CC1 -5.36%
Cc1ccccc1N1CCN(C(=O)c2cccnc2)CC1 -10.5%
[O-][n+]1onc2c1CCc1[nH]c(-c3ccccc3)nc1-2 3.97%
CCOc1ccccc1N1CCN(C(=O)c2ccc3[nH]c(C)c(C)c3c2)CC1 18.2%
COC(=O)N/N=C/c1c[n+]([O-])c2ccccc2[n+]1[O-] -1.98%
CNC(=O)C1CC(=O)N(c2ccc(OCC(=O)Nc3ccccc3C)cc2)C1 (stereo not given) 2.34%
COc1ccc(S(=O)(=O)N2CCCCC2)cc1NC(=O)c1cc([N+](=O)[O-])ccc1N1CCOCC1 15.7%
COc1ccc2c(c1)c1nc3n(c(=O)c1n2CC(=O)Nc1ccccc1)CCS3 8.84%
Cc1cccc(C)c1NC(=O)CN1CCN(c2ccc(F)cc2)CC1 0.0279%
O=C(CCCOc1ccccc1)NNC(=O)c1ccc(Cl)cc1 17.9%
COc1ccccc1CNC(=O)C1CCN(C(=O)[C@@H]2Cc3ccccc3CN2)CC1 -0.14%
CC(=O)c1c(C)[nH]c(C(=O)OCC(=O)Nc2c(C)n(C)n(-c3ccccc3)c2=O)c1C 8.82%
c1ccc(-c2cnc(CN3CCN(c4ccccc4)CC3)o2)cc1 3.15%
CCCCn1nnnc1C(c1cccc(OC)c1OC)N1CCN(C/C=C/c2ccccc2)CC1 (stereo not given) 24.9%
COc1ccc(OCc2cc(C(=O)N3CCCC3)no2)c2ccccc12 -12.2%
CCOc1ccc(C(=O)N(Cc2ccc(N(C)C)cc2)C2CCS(=O)(=O)C2)cc1 (stereo not given) 7.56%
COCc1cc(C)n(CC(=O)NCC2CCCO2)c(=O)c1C#N (stereo not given) 2.55%
O=C(c1ccccc1Oc1ccccc1)N1CCN(c2ccc(F)cc2)CC1 7.76%
Cc1c(NC(=O)C(C)OC(=O)c2cc3c4ccccc4n(C)c3s2)c(=O)n(-c2ccccc2)n1C (stereo not given) -12.7%
CC1(c2nnc(Cc3ccccc3)o2)CC(c2ccccc2F)=NO1 (stereo not given) -4.25%
c1ccc(CN2CCC(N=C3NN=C(c4ccc5c(c4)OCCO5)CS3)CC2)cc1 6.66%
O=C1NC(c2ccccc2)Cc2ccncc21 (stereo not given) -15.8%
CC(NC(=O)C1CCCN(S(=O)(=O)c2ccc(-n3cnnn3)cc2)C1)c1ccc(F)cc1 (stereo not given) -4.68%
CCNC(=S)N1CCC(c2nc3cc(C)c(C)cc3[nH]2)CC1 -8.84%
COc1ccc(NC(=S)N2N=CCC2c2ccccc2)cc1 (stereo not given) 3.93%
CC(=O)c1ccc(S(=O)(=O)N2CCC(Oc3ccc(-n4cnnn4)cc3)CC2)cc1 2.61%
CC(=O)NC(Cc1ccccc1)C(=O)NC1CCN(c2ncccc2[N+](=O)[O-])CC1 (stereo not given) 5.83%
CC(=O)NC(Cc1ccc(F)c(F)c1)C(=O)NC1CCN(C(=O)c2ccc(C)cc2)CC1 (stereo not given) 1.72%
CCC1([N+](=O)[O-])COC(c2ccc(C(C)C)cc2)OC1 (stereo not given) -3.46%
Cc1coc2c(O)cc3c(c12)OC1(N2CCCCC2)C(=O)NCCCC31 (stereo not given) 9.31%
CC1CCCN(CC(=O)Nc2cc(Cl)ccc2Oc2ccccc2)C1 (stereo not given) 6.08%
CN(CC(=O)NC1CCN(Cc2ccccc2)CC1)S(=O)(=O)c1ccc(Cl)s1 1.99%
Cc1cccc(C(=O)NNC(=O)CSc2nnc(C(C)C)n2C)c1 2.91%
COc1ccc(C2Nc3ccccc3C(=O)N2c2ccc(Cl)cc2)cc1Cn1cc([N+](=O)[O-])cn1 (stereo not given) 4.76%
CCOC(=O)c1cc(-c2nnc(-c3cc(OC)c(OC)c(OC)c3)o2)c(C)nc1C -9%
CCC(C(=O)NC1CCCCC1)N(C(=O)c1snc(C(N)=O)c1N)c1ccc(OC)cc1OC (stereo not given) 8.28%
COc1ccc(C(C#N)=C2C=CC(=NO)c3ccccc32)cc1 17.2%
O=C(CC1SC(N2CCCC2)=NC1=O)Nc1ccc(C(=O)NCCc2ccc(F)cc2)cc1 (stereo not given) -2.4%
COC(=O)c1cccc([N+](=O)[O-])c1CS(=O)(=O)c1ccc(C)cc1 -6.03%
Cc1ccc(-n2c(CNc3ccc(F)cc3)nnc2SCC(=O)N2CCOCC2)cc1 7.68%
COC(=O)[C@]12CCCCC=C1N(Cc1ccc3c(c1)OCO3)C(=O)[C@H](CC(=O)N1CCOCC1)C2 6.39%
O=C(COc1ccc(Cl)cc1)NCCSc1ccccc1 26.9%
CC(C)C(=O)N1CCN(CCN=CC2=C(O)CC(c3ccco3)CC2=O)CC1 (stereo not given) -2.69% and -8.63%
CCCNC(=O)N1CCN(C(=O)NCCC)CC1 -0.62%
COc1ccc(S(=O)(=O)N2CCOCC2)cc1C(=O)NC1CCCCC1 3.75%

inhibition, active:
O=C(COc1ccc2c(c1)CCC2)N1CCN(c2ccc(F)cc2)CC1 44.5%
COc1ccc(-c2nc(N)ncc2-c2ccc(Cl)cc2)c(O)c1 88.2%
CCC1Nc2ncnc(N3CCN(c4ccccc4)CC3)c2N(Cc2ccc(Cl)cc2)C1=O (stereo not given) 68.8%
Cc1ccc(S(=O)(=O)N2CCN(C(=O)CSc3cc(C)ccc3C)CC2)c(C)c1 64.3%
COc1cc(/C=C(\C#N)C(=O)Nc2ccc3ccccc3c2)c([N+](=O)[O-])cc1OC 49.6%
COc1ccc(Nc2cc(Sc3ccc(OC)cc3)ncn2)cc1 55.7%
Cc1ccc(S(=O)(=O)N2CCN(CC(=O)N/N=C/c3ccc(Br)s3)CC2)cc1 66.9%
N#Cc1ccc(C(c2nnnn2CCc2ccccc2)N2CCCCCC2)cc1 (stereo not given) 50.2%
Cc1ccc(CSCCNC(=O)CN(c2ccc(F)cc2)S(C)(=O)=O)cc1 59%
CC(C)N(Cc1ccccc1)C(=S)Nc1ccc(OC(F)F)cc1 53.9%
O=C(/C=C/c1ccc(Cl)cc1)N1CCN(c2ccccc2[N+](=O)[O-])CC1 93.1%
